From PubChem
CHT inh = inhibitors of human choline transporter CHT; 0.86% of 310,000 active; High affinity choline transporter 1 (Homo sapiens), Q9GZV3; B-score at 10 µM; CHT-expressing cells, membrane potential dye, choline response; active compounds read low; AID 488975, 2010;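 active = B-score over 3 SD under the library average, and starting fluorescence ratio not unusually high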;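 note: choline stimulus applied at its EC90 after an EC20 pre-addition; B-score computed on integrated fluorescence ratio after choline addition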
ANO1 block = TMEM16A chloride channel inhibitors, primary screen, cell-based, HTS; Anoctamin-1 (Mus musculus), Q8BHY3; HEK293 TMEM16A/YFP iodide influx fluorescence, ionomycin; normalized B-score (activity score, 25-100; higher = stronger inhibition) at 10 µM; 1.2% of 310,000 active; AID 588511, 2011;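 active = ratio plate-corrected score three or more library SD toward inhibition, starting fluorescence score within five deviations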;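 note: score derived from kinetic fluorescence span divided by baseline fluorescence per well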
CHT PAM = CHT positive allosteric modulators, primary screen, cell-based, membrane potential dye, choline EC20; High affinity choline transporter 1 (Homo sapiens), Q9GZV3; CHT-expressing cells; active compounds read high; LV-AA mutant CHT in HEK293 cells; B-score at 10 µM; 0.49% of 310,000 active; AID 488977, 2010;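 active = initial fluorescence not abnormally high and integrated response B-score, plate-corrected, over 3 SD above library mean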
ANO1 activ = TMEM16A chloride channel activators or potentiators, primary screen, cell-based, HTS | HEK293 TMEM16A/YFP-H148Q/I152L, iodide quench fluorescence; active compounds read low | AID 623877, 2012 | 0.3% of 340,000 active | B-score at 10 µM;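 active = fluorescence-ratio B-score plate-corrected deviation score at least 3 library SD below zero, with starting fluorescence score within 5 deviations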;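 note: channel opened by trigger with iodide after compound preincubation; score built on the fluorescence ratio of max minus min over baseline; more negative score means more quench and so TMEM16A activation or potentiation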
TMEM16A reconf = TMEM16A chloride channel inhibitors, confirmation, cell-based, re-confirmation | shares compounds with ANO1 block | HEK293 TMEM16A/YFP-H148Q, iodide quench fluorescence; ionomycin added to raise cell calcium | inhibition, % at 10 µM | 39% of 2,300 active;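 active = mean duplicate percent inhibition, scaled so buffer wells are 0 and the reference blocker 100, over three buffer SD above buffer mean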
TMEM16A Ca cntr = calcium mobilization in TMEM16A/YFP HEK293 cells, confirmation, counter-screen for TMEM16A inhibitor project | Fluo4 calcium mobilization | shares compounds with ANO1 block | calcium response (% of ionomycin), % at 10 µM | 2% of 2,300 active;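 active = duplicate-averaged calcium signal over 20% of the ionomycin maximum, relative to buffer baseline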;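 note: each well's signal is peak minus trough fluorescence divided by its pre-addition baseline; 0% = buffer wells and 100% = ionomycin wells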
YFP-HEK293 quench = iodide YFP quench changes in parental YFP-HEK293, counter-screen for TMEM16A inhibitor project, cell-based; shares compounds with ANO1 block; ionomycin; YFP ratio F(max-min)/F0 at 10 µM; 2,300 tested, under 10 active; AID 652233, 2013;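 active = yellow fluorescent protein signal ratio exceeding the buffer control mean by over 5 SD of those controls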;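 note: ratio is mean of duplicate wells from kinetic YFP trace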
ClC-1 rat inh = ClC-1 chloride channel inhibition, selectivity assay for TMEM16A inhibitor project, cell-based, voltage-dependent ClC-1; shares compounds with ANO1 block; 2,300 tested, under 10 active; AID 652236, 2013; CHO ClC-1-YFP, iodide influx fluorescence quench; iodide control reads 0, buffer control 100; ratio percent, % at 10 µM;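 active = duplicate-mean ratio percent above the mean of iodide-only control wells, which defines zero, plus 5 of their SD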;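 note: higher percent means stronger block of ClC-1 iodide influx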
Target sequence (P35524 whole entry, looked up): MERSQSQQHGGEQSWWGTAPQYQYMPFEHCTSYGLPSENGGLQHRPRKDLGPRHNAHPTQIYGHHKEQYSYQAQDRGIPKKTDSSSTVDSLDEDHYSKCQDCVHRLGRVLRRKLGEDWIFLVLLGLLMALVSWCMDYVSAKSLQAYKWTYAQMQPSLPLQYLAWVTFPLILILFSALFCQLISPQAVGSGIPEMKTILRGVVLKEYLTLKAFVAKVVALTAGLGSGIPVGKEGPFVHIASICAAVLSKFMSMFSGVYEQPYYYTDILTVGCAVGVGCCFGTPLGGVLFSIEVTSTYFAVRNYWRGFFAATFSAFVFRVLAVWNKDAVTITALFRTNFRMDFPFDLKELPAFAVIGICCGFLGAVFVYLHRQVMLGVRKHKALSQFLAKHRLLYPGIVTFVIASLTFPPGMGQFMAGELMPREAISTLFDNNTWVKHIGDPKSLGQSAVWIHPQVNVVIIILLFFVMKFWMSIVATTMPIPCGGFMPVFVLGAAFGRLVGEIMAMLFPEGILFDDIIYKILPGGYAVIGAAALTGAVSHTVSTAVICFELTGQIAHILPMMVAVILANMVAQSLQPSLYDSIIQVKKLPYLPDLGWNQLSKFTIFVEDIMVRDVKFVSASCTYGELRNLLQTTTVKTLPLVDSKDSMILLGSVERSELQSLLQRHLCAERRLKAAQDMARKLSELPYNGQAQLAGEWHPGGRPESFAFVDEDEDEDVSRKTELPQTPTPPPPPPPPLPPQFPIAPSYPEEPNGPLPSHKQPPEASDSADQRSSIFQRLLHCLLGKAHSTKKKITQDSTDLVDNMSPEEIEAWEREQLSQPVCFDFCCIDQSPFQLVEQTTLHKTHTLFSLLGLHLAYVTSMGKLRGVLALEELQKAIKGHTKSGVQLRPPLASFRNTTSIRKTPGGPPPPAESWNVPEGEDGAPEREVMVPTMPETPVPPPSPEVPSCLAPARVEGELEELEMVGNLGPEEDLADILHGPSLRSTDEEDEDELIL
* hit, by the source's call. Rows were chosen to be rich in hits. Some 2.3% of all compounds tested hit in one or more screens of this group.

For COc1ccc(N(C)C(=O)c2cc3c(s2)-c2ccc(Cl)cc2S(=O)(=O)C3)c(OC)c1 the results were CHT inh inactive, ANO1 block 25*, CHT PAM inactive, ANO1 activ inactive, TMEM16A reconf 26%*, TMEM16A Ca cntr inactive, YFP-HEK293 quench -0.81 and ClC-1 rat inh -8.
Screening CC(C)(C)NC(=O)Cn1c(SCC(N)=O)nc2ccccc21 returned CHT inh inactive, ANO1 block 100*, CHT PAM inactive, ANO1 activ inactive, TMEM16A reconf inactive, TMEM16A Ca cntr inactive, YFP-HEK293 quench -1.1 and ClC-1 rat inh -8.
`O=Cc1c(N2CCCCC2)nc2ccccn2c1=O` gave CHT inh inactive, ANO1 block inactive, CHT PAM inactive and ANO1 activ inactive.
Screening COCCN(C(=O)CNC(=O)c1ccco1)C(C(=O)NC1CCCC1)c1ccc(F)cc1 (stereo not given) returned CHT inh inactive, ANO1 block inactive, CHT PAM inactive and ANO1 activ inactive.
For CCCCOC(=O)c1ccc(NC(=O)COC(=O)C2CSC3(C)CCC(=O)N23)cc1 (stereo not given) the results were CHT inh inactive, ANO1 block 25*, CHT PAM inactive, ANO1 activ inactive, TMEM16A reconf 30%*, TMEM16A Ca cntr inactive, YFP-HEK293 quench -0.95 and ClC-1 rat inh -4.
Screening CSCC[C@H](NC(=O)OC(C)(C)C)C(=O)N1CCC(C(=O)NCC(=O)Nc2ccc(C)cc2)CC1 returned CHT inh inactive, ANO1 block inactive, CHT PAM inactive, ANO1 activ inactive, TMEM16A reconf inactive, TMEM16A Ca cntr inactive, YFP-HEK293 quench -0.93 and ClC-1 rat inh -16.
Screening CC1(C)C(=O)CC[C@]2(C)C3C(=O)C=C4[C@H]5C[C@@](C)(C(=O)O)CC[C@]5(C)CC[C@]4(C)[C@]3(C)CC[C@@H]12 (stereo not given in full) returned CHT inh inactive, ANO1 block inactive, CHT PAM inactive and ANO1 activ inactive.
For CC(C)C(C)NC(=O)COC(=O)C1CCN(S(=O)(=O)c2ccc3c(c2)OCCO3)CC1 (stereo not given) the results were CHT inh inactive, ANO1 block inactive, CHT PAM inactive and ANO1 activ inactive.
For CSc1nc2ccc(NS(=O)(=O)c3cccc(Cl)c3Cl)cc2s1 the results were CHT inh inactive, ANO1 block 100*, CHT PAM inactive, ANO1 activ inactive, TMEM16A reconf 62%*, TMEM16A Ca cntr inactive, YFP-HEK293 quench -0.92 and ClC-1 rat inh -16.
`COc1ccccc1CN(C)C(=O)c1ccc(COc2ccccc2)cc1` gave CHT inh inactive, ANO1 block 100*, CHT PAM inactive, ANO1 activ inactive, TMEM16A reconf inactive, TMEM16A Ca cntr inactive, YFP-HEK293 quench -0.92 and ClC-1 rat inh -2.
`O=C(NNC(=S)Nc1ccc(Br)cc1)c1ccccc1` gave CHT inh inactive, ANO1 block inactive, CHT PAM inactive and ANO1 activ inactive.
For CC(C)(C)c1ccc(C(=O)Nc2cccc3ncccc23)cc1 the results were CHT inh inactive, ANO1 block inactive, CHT PAM inactive, ANO1 activ inactive, TMEM16A reconf 30%*, TMEM16A Ca cntr inactive, YFP-HEK293 quench -1.4 and ClC-1 rat inh -14.
Screening C=CCN(C(=O)c1cccc(S(=O)(=O)N2CCN(C)CC2)c1)c1nc(-c2ccccc2)cs1 returned CHT inh inactive, ANO1 block 100*, CHT PAM inactive, ANO1 activ inactive, TMEM16A reconf 20%*, TMEM16A Ca cntr inactive, YFP-HEK293 quench -1 and ClC-1 rat inh -7.
Screening Cc1ccc(S(=O)(=O)N2CCC(C(=O)OCc3ccccc3)CC2)cc1C returned CHT inh inactive, ANO1 block 25*, CHT PAM inactive, ANO1 activ inactive, TMEM16A reconf inactive, TMEM16A Ca cntr inactive, YFP-HEK293 quench -1.3 and ClC-1 rat inh -6.
CC1CN(S(=O)(=O)c2cccc(C(=O)NCc3ccccn3)c2)CC(C)O1 (stereo not given) was read as ANO1 activ inactive.
For O=C1OC(c2ccccc2)=N/C1=C/c1cccc(OC(=O)c2cccs2)c1 the results were CHT inh inactive, ANO1 block 25*, CHT PAM inactive, ANO1 activ inactive, TMEM16A reconf inactive, TMEM16A Ca cntr inactive, YFP-HEK293 quench -1.1 and ClC-1 rat inh -8.
O=C(c1cc(=O)[nH]c2ccccc12)N(Cc1nnc(-c2ccccc2Cl)o1)C1CC1 was read as CHT inh inactive, ANO1 block inactive, CHT PAM inactive and ANO1 activ inactive.
`C[C@@H]1CN([C@H](C)CO)C(=O)Cc2cc(NC(=O)CCC(F)(F)F)ccc2O[C@@H]1CN(C)S(=O)(=O)c1ccccc1` gave ANO1 activ inactive.
For O=C(CN1CCC(c2nc3ccccc3[nH]2)CC1)Nc1ccc2c(c1)OCO2 the results were CHT inh inactive, ANO1 block 100*, CHT PAM inactive, ANO1 activ inactive, TMEM16A reconf inactive, TMEM16A Ca cntr inactive, YFP-HEK293 quench -1.2 and ClC-1 rat inh -2.
Screening Cc1ccn2c(NC(=O)c3ccco3)c(-c3ccccc3)nc2c1 returned CHT inh inactive, ANO1 block inactive, CHT PAM inactive and ANO1 activ inactive.
Screening COc1ccc(S(=O)(=O)Nc2ccc(F)cc2)cc1N(C)S(=O)(=O)c1ccc(Cl)cc1 returned CHT inh inactive, ANO1 block inactive, CHT PAM inactive and ANO1 activ inactive.
Screening CC(C)CC(=O)c1c(O)c(C=O)c(O)c2c1O[C@@]1(C)[C@@H](C2)C[C@H]2C[C@@H]1C2(C)C returned ANO1 activ inactive.
Screening CCc1ccc(CN(C)C(=O)C2=CC=CN3CCS(=O)(=O)N=C23)cc1 returned ANO1 activ inactive.
Screening COc1ccccc1N1CCN(C(=O)COc2ccc(C)cc2Br)CC1 returned CHT inh inactive, ANO1 block 100*, CHT PAM inactive, ANO1 activ inactive, TMEM16A reconf inactive, TMEM16A Ca cntr 22%*, YFP-HEK293 quench -1 and ClC-1 rat inh 2.
